# Pol eta inh: qHTS for Inhibitors of Polymerase Eta; DNA polymerase eta (Homo sapiens), Q9Y253; recombinant Pol eta, fluorescent DNA replication assay; Potency, µM (top dose mostly 114 µM), for inactives: at the top dose activity change, negative = inhibition, hits mostly inhibitors; 390,000 compounds, 1.2% hits; note: % is set by controls: 0 for no effect and ±100 for the full control effect
# Target sequence (Q9Y253 whole entry, looked up): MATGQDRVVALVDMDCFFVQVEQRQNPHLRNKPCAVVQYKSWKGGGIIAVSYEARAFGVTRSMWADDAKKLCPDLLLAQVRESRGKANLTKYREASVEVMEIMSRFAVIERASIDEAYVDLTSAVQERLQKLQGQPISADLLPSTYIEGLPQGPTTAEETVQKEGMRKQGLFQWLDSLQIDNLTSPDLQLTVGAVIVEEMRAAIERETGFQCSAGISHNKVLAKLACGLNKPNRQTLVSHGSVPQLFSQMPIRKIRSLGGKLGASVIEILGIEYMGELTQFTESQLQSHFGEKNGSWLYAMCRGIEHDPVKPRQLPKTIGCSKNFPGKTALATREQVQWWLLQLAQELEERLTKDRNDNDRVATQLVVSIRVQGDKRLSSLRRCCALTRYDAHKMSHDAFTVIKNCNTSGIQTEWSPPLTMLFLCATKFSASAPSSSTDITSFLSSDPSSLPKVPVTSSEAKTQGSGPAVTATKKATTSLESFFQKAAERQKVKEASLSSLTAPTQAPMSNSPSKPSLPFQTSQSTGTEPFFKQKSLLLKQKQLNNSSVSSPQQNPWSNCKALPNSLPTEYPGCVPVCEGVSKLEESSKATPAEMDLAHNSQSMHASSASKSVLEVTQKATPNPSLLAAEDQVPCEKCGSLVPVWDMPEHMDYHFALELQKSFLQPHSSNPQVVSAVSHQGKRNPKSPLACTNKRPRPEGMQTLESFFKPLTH
#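 Pol eta at 10 nM preincubated with compounds 15 min at room temperature; reaction started with fluorescent substrate (50 nM final) and read kinetically at 0 and 10 min.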
# Pol beta inh: qHTS Assay for Inhibitors of DNA Polymerase Beta | P06746 | Pol beta primer extension/strand displacement, fluorescence kinetic | Potency, µM (doses to about 114 µM), for the others: at the highest dose activity change, negative = inhibition, usual class: inhibitors | 340,000 compounds, 1.3% hits; note: % is set by controls: 0 for no effect and ±100 for the full control effect
#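 Values derive from four-parameter Hill fits of normalized kinetic data: reads at 0 and 10 min following addition of 50 nM substrate to 10 nM Pol beta preincubated 15 min with compound.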
# WRN helicase inh: qHTS for Inhibitors of WRN Helicase. 360,000 compounds, 0.46% hits. Bifunctional 3'-5' exonuclease/ATP-dependent helicase WRN (Homo sapiens), Q14191. AID 651768, 2012. WRN helicase unwinding, fluorescent forked duplex, kinetic. Potency, µM (titrated, usually from 114 µM), without a hit: top-dose activity change, negative = inhibition, hits mostly inhibitors; note: % is set by controls: 0 for no effect and ±100 for the full control effect; nearly all actives have a fitted effect of over 55% in size
#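 Kinetic fluorescence helicase assay: unwinding of a quenched forked DNA duplex (100 nM final) with 2 mM ATP final raises red fluorescence (525/598 nm). Compounds sat 15 min at room temperature with 20 nM WRN beforehand.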
# Pol kappa inh: qHTS for Inhibitors of Polymerase Kappa; 400,000 compounds, 0.53% hits; purified Pol kappa, fluorescent DNA synthesis assay, 10 min; Potency, µM (doses to about 107 µM), for the others: at the highest dose activity, negative = inhibition, hits mostly inhibitors; note: % is set by controls: 0 for no effect and ±100 for the full control effect
#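 50 nM final substrate added after 15 min RT preincubation of 10 nM Pol kappa with compound; fluorescence read at 0 and 10 min.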
# POLI inh: qHTS for Inhibitors of Polymerase Iota. DNA polymerase iota (Homo sapiens), Q9UNA4. Pol iota fluorescent replication assay, 10 min. Potency, µM (highest dose often 115 µM), inactives show top-dose activity, negative = inhibition, actives largely listed as inhibitors. 390,000 compounds, 1% hits. AID 588590, 2011
#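 Fluorescent replication assay read twice, at 0 min and 10 min after adding 50 nM (final) substrate. Enzyme (10 nM) and compounds were first incubated 15 min at room temperature; enzyme-free buffer wells were negative controls.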
# * hit, by the source's call; ? = inconclusive; . = no result shown; ! = not confirmed by another sample; [ ] = dose if it differs, or a comment. In the library only some 2.3% were active in any assay of this set; here they are far more common. Calls come from the whole dose curve; as a rule, active = well fitted curve in the direction sought with a large enough effect; inconclusive = small, poorly fitted or top-dose-only effect, or another doubt; inactive = no such curve, though single readings can be large; an effect the other way counts as inactive or inconclusive. Potency is the fitted concentration of half-maximal effect.
SMILES,Pol eta inh,Pol beta inh,WRN helicase inh,Pol kappa inh,POLI inh
Cc1ccc(C(=O)OC2=C(C(=O)c3ccccc3)N(C)S(=O)(=O)c3ccccc32)cc1,-19%,?,.,-11%,89µM*
COc1cc(NC(=O)CSc2cc(=O)n(C)c3ccccc23)cc(OC)c1OC,1%,1%,.,-16%,-4%
Cn1c2cc(C#N)sc2c2cnn(Cc3ccc(F)cc3)c(=O)c21,-12%,.,.,-2%,-49%
COC(=O)c1scc(S(C)(=O)=O)c1-n1cccc1,-10%,3%,-15%,6%,185%
O=c1ccc2c(o1)/C(=C/C=C(Cl)Cl)CCC2,-10%,28µM*,-7%,-8%,?
Cc1oc(-c2ccccc2Cl)nc1CSCC(=O)N1CCCC1,11%,79µM*,-1%,-12%,26%
Cc1ccc(CN2C(=O)C(=O)c3cc(Br)cc(C)c32)cc1,-19%,-6%,.,-24%,-23%
CCn1c(CSc2nnc(-c3cccnc3)n2-c2ccccc2C)nc2cc(C(=O)O)ccc21,.,3.5µM*,.,.,.
COc1ccc(/C=N/NC(=O)c2nn(-c3ccccc3)c(=O)c3c(N)scc23)cc1,-12%,?,-15%[57.1 µM],35µM*,13µM*
CC(=O)c1sc2nsc(SCCN3CCCC3)c2c1N,4%,1%,?,-27%,18µM*
Cc1ccc(N=C2NC(=O)/C(=C\c3ccco3)S2)cc1,14µM*,?,?,?,32µM*
C/C=C\C=C/C(=O)Nc1cccc(C2=NOC3(C2)C[C@@H](C(N)=O)N(C(=O)c2ccccc2)C3)c1 (stereo partly specified),.,0%,.,.,.
COc1ccc(SCC(c2ccccc2)N2CCN(CC(C)C)CCC2=O)cc1 (stereo unspecified),.,.,.,-6%,-20%
CCN1C(=O)c2cccc3c(S(=O)(=O)NCc4cccnc4)ccc1c23,-12%,28%,-18%[57.1 µM],-2%,13%
CCCCC[C@H](O)/C=C/C1=C(CCCCCCC(=O)O)C(=O)CC1,25µM*,?,?,50µM*!,45µM*
Cc1nc(NC(=O)C(Cl)Cl)sc1C(=O)N(C)C,10µM*,35µM*,?,-31%,?
O=C(O)c1cc(N(Cc2ccccc2O)Cc2ccccc2O)ccc1O,.,.,.,45µM*,14µM*
Cn1c(=O)oc2cc(S(=O)(=O)NCCC(=O)Nc3ccc4c(c3)OCCO4)ccc21,-27%,-3%,-14%,-30%,?
Cc1cccc(NC(=O)CN2C(=O)N/C(=C/c3ccc(-c4cccc(C(=O)O)c4C)o3)C2=O)c1,79µM*,?,-18%,-23%,-9%
COC(=O)[C@@H]1C[C@@]2(Br)c3ccccc3N(S(=O)(=O)c3ccccc3)[C@H]2N1C(=O)OC,-17%,.,-12%[11.6 µM],-1%,89µM*
CCCn1nc(C(=O)Nc2ccc(S(=O)(=O)Nc3ncccn3)cc2)c2ccccc2c1=O,50µM*,1%,-16%,-24%,?
Oc1ccccc1C1=Nc2ncnn2C(c2ccc(F)cc2)C1 (stereo unspecified),?,32µM*,?,-8%,2%
COCCN(C(=O)COC(=O)/C=C/c1ccc(OC)c(OC)c1)c1c(N)n(Cc2ccccc2)c(=O)[nH]c1=O,-1%,.,-12%,3%,2%
NC(=O)c1ccsc1NC(=O)COC(=O)CNC(=O)c1ccc(Cl)cc1,-13%,.,-8%,-23%,-20%
O=C(/C=C/c1ccc2c(c1)OCO2)c1ccc(O)cc1O,-25%,.,-11%,-2%,?
SMILES,Pol eta inh,Pol beta inh,WRN helicase inh,Pol kappa inh,POLI inh
C[C@@H](NCCCc1cccc(C(F)(F)F)c1)c1cccc2ccccc12,.,.,.,0%[19.4 µM],-13%
CCNC1=C(Cl)C(=O)c2ccccc2C1=O,-22%,?,-15%,-11%,-3%
CCC1CCCCN1C(=O)Cn1nc([N+](=O)[O-])c(Cl)c1C (stereo unspecified),89µM*,35%,-4%,?,89µM*
O=C(N/N=C/C=C\c1ccccc1[N+](=O)[O-])c1cccs1,7%,-8%,-11%,2%[60.1 µM],-11%
C=CCn1c(COc2ccc(F)cc2)nnc1SCC(=O)NC1CCCC1,-10%,.,3%,4%,22%
COc1ccc(CNC(=O)C(Cc2ccccc2)NS(=O)(=O)c2ccc3c(c2)CCN3C(C)=O)cc1 (stereo unspecified),-9%,25µM*,.,0%,?
COc1ccc(CNC(=O)C2CCN(S(=O)(=O)c3ccc4nc5c(c(C(=O)O)c4c3)CC(C)CC5)CC2)cc1 (stereo unspecified),?,?,-9%,-11%,89µM*
COc1ccc(OCCCCc2c(C)n[nH]c2C)cc1,10%,.,-5%,3%,79µM*
COc1ccc(/C=N/NC(=O)c2cc(-c3cccn3C)n[nH]2)cc1OC,?,8.9µM*,-7%[11.6 µM],?,?
O=C(/C=C/c1ccc(Br)cc1)c1ccco1,2%,-17%,?,-9%,?
Cc1c(Br)c(O)c(Br)c2sc(=O)oc12,?,20µM*,-32%,?,6.3µM*
O=C(Cc1cccs1)Nc1nnc(SCc2ccc(Br)cc2)s1,?,32µM*,-4%[11.6 µM],?,?
COc1ccccc1C(=O)NCCC(=O)Nc1nc2ccccc2[nH]1,-7%,.,-4%,-1%,35%
CCc1ccccc1NC(=O)C1CCN(C2=NS(=O)(=O)C(c3ccc(C)c(C)c3)=C2C)CC1,.,13µM*,.,-33%,-10%
N#Cc1ccc(/C=C2\CCCCn3c2nc2cc(C(=O)O)ccc2c3=O)cc1,-7%,?,11%,-2%,35%
Cc1cccc(N2CCn3c2nc2c3c(=O)n(CCCc3ccccc3)c(=O)n2C)c1,-10%,89µM*,.,-29%,-3%
COc1ccc(-c2nnc3sc(-c4ccco4)nn23)cc1OC,-6%,?,1%,-7%,13%
Cc1c2c(=O)n(-c3nc4ccccc4s3)nc-2cc(O)n1Cc1ccccc1,45µM*,?,-9%[11.6 µM],?,35µM*
CN(C)c1ccc(/C=C2/CCCc3c2nc2ccccc2c3C(=O)O)cc1,.,.,.,79µM*,?
Cc1ccc(C)c(NC(=O)CN(CCc2ccccc2)S(=O)(=O)c2ccccc2)c1,-11%,19%,.,-16%,79µM*
CCCc1cc(=O)[nH]c(SCC(=O)Nc2c(C)cccc2C)n1,-2%,1%,0%,-5%,?
CC12CCC(C(=O)NCc3ccccc3)(OC1=O)C2(C)C (stereo unspecified),4%,1%,2%,0%,12%
CCc1nc2scc(-c3cccs3)c2c(=O)o1,?,32µM*,-16%,-13%,?
Cc1ccc(C(=O)OCC(=O)NC2CCCc3ccccc32)o1 (stereo unspecified),-15%,.,-13%,-14%,7%
CCc1ccc(/C=C2\C(=N)N3N=C(CC(=O)N4CCCCC4)SC3=NC2=O)cc1,-7%,-8%,-6%,?,?
CCn1nc(C(=O)OCC(=O)NC(C)C)c2ccccc2c1=O,-5%,-1%,5%,8%,12%

# Compound activity deposited in PubChem BioAssay by National Center for Advancing Translational Sciences (NCATS).
